PubChem BioAssay (NCATS)
Values joined by “and” are separate entries in the source; they are usually repeats but may differ in a detail not shown here. Equal values may be shown once. Inconclusive results are not listed. Active and inactive are the calls of the source. Unless noted, the call rests on the fitted dose curve; in most records, active means well fitted curve in the direction sought with a large enough effect; inconclusive means small, poorly fitted or top-dose-only effect, or another doubt; inactive means no such curve, though single readings can be large; an effect the other way counts as inactive or inconclusive.

Experiments:
[1] = Cell Viability - HepG2 (AID 433; calls by dose curve;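 further: potency means the concentration at half of the fitted maximal effect; potency for ATP loss meaning cytotoxicity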); conditions: qHTS
Summary of the method: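 Cytotoxicity is scored as loss of intracellular ATP in HepG2 cells exposed to compounds for 40 h. Concentration-response curves, normalized to DMSO and 100 uM tamoxifen, give AC50 values.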

[2] = Cell Viability - MRC5 (AID 434; calls by dose curve;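 further: potency means the concentration at half of the fitted maximal effect; potency reflects cytotoxicity seen as loss of intracellular ATP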); conditions: MRC5 lung fibroblast viability, qHTS
Summary of the method: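 MRC5 normal human lung fibroblasts, 1500 cells/well, exposed to compound for 40 hr at 37 C. Cellular ATP was read by CellTiter-Glo luminescence; data normalized to DMSO and 100 uM tamoxifen, with AC50 from Hill fits.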

[3] = target: Mitogen-activated protein kinase 10 (Mus musculus) (UniProt Q61831); experiment: JNK3 AlphaScreen Assay (AID 530; active means well fitted curve in either direction with a large enough effect, not every such curve was filed as active;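 further: kinase came from lysate of stimulated human HepG2 cells; signal reports phosphorylation of biotinylated GST-cJun 1-79 at Ser73 with 10 µM ATP; on the % scale 0 is the no-effect control and ±100 the full control effect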); conditions: JNK3 lysate, c-Jun phosphorylation; series mostly up to 57.1 µM
Summary of the method: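 qHTS format: compounds tested as titrations against IL-1beta/TNF-alpha-activated HepG2 lysate JNK3 with biotin-GST-cJun substrate and 10 uM ATP at room temperature. Loss of anti-phospho-cJun AlphaScreen signal indicates inhibition.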

[4] = Cell Viability - HUV-EC-C (AID 542); conditions: HUV-EC-C endothelial cell viability, qHTS; series mostly up to 92.2 µM; further: on the % scale 0 is the no-effect control and ±100 the full control effect; nearly all actives have a fitted effect of over 35% in size
Summary of the method: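 HUV-EC-C normal human vascular endothelial cells, 1000 cells/well, pre-incubated 5 hr at 37 °C, then exposed to compounds for 40 hr at 37 °C in complete medium. Viability measured as intracellular ATP by CellTiter-Glo luminescence; AC50 from Hill fits.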

[5] = Cell Viability - SH-SY5Y (AID 544); conditions: SH-SY5Y neuroblastoma cell viability; viability change, negative = cytotoxic: at 92.2 µM (top of the series); further: nearly all actives have a fitted effect of over 55% in size
Summary of the method: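 Human neuroblastoma SH-SY5Y cells (1500/well) in complete medium were exposed to compounds for 40 hr at 37 °C; intracellular ATP was then quantified by CellTiter-Glo luminescence after 20 min at room temperature. AC50 came from Hill-equation concentration-response fits.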

[6] = Cell Viability - Renal Proximal Tubule (AID 545); conditions: renal proximal tubule cells viability; at 91.7 µM (top of the series), primary cells of rat origin unless noted; further: nearly all actives have a fitted effect of over 40% in size
Summary of the method: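 Cytotoxicity is scored as a concentration-dependent drop in cellular ATP in primary rat renal proximal tubule cells exposed for 40 hr. AC50 derives from Hill modelling.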

[7] = Cell Viability - Mesenchymal (AID 546); conditions: mesenchymal cells viability, qHTS; series mostly up to 91.7 µM;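 further: cells exposed to compound for 40 hours before reading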
Summary of the method: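 Human kidney mesenchymal cells from normal renal glomeruli, 1000 cells/well, rested 5 hr at 37 °C, then treated 40 hr at 37 °C in complete medium. Cellular ATP read by CellTiter-Glo luminescence; AC50 from Hill-equation fits.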

[8] = Cellular Toxicity (caspase-3) HUV-EC-C (AID 656); conditions: HUV-EC-C cells, caspase-3 activation (apoptosis), vehicle = 0, 100 µM tamoxifen = 100%; series mostly up to 92.2 µM
Summary of the method: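 Read-out: luminescence proportional to caspase 3/7 activity, measured 20 min after adding Caspase-Glo 3/7 reagent. Cells (HUV-EC-C) had received compound for 16 hr at 37°C. Increases relative to DMSO and 100 uM tamoxifen gave concentration-response AC50 values.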

[9] = Cellular Toxicity (caspase-3) SHSY5Y (AID 657); conditions: SH-SY5Y caspase-3 activation, DMSO zero, 10 µM staurosporine = 100%; series mostly up to 91.7 µM
Summary of the method: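 Cells plated and incubated 5 h at 37 °C, dosed over a concentration range, incubated 16 h, then given Caspase-Glo 3/7 reagent for 1 h at room temperature before luminescence reading. Staurosporine (10 uM) defined full stimulation.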

[10] = Cellular Toxicity (caspase-3) MRC-5 (AID 659); conditions: MRC-5 cells, luminescence, normalized: DMSO 0%, 10 µM staurosporine 100%; series mostly up to 91.7 µM
Summary of the method: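 MRC-5 human normal lung fibroblasts, 1500 cells/well, treated 16 h at 37 °C in complete medium. Caspase 3/7 measured by Caspase-Glo luminescence after 1 h at room temperature. Normalized to DMSO and 10 uM staurosporine; AC50 from Hill fit.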

[11] = Cellular Toxicity (caspase-3) Mesangial (AID 660); conditions: mesangial cells, normalized: DMSO 0%, 100 µM tamoxifen 100%; series mostly up to 91.7 µM;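 further: cells exposed to compound for 16 h before the caspase read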
Summary of the method: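 Human renal glomerular mesangial cells (1000/well) were treated with compounds for 16 h at 37 °C in complete medium, then caspase 3/7 activity was read by Caspase-Glo luminescence. Data were normalized to DMSO and 100 uM tamoxifen; AC50 from Hill fits.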

[12] = Cell Viability - LYMP1-002 - Assay at 16 hr (AID 948); conditions: LYMP1-002 lymphoblastoid cell viability; series mostly up to 92.2 µM;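 further: 0% = DMSO alone and full effect = 92 µM tetraoctylammonium bromide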
Summary of the method: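 Acute cytotoxicity is scored as a concentration-dependent fall in intracellular ATP in a human lymphoblastoid line (LYMP1-002) after 16 hr compound exposure at 37 C, measured by luciferase luminescence.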

[13] = MultiTox-Fluor Cytotoxicity Assay - LYMP1-003 - Dead Cells (AID 961); conditions: LYMP1-003 lymphoblastoid cells, dead-cell protease fluorescence; series mostly up to 92.2 µM;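 further: 0% = DMSO and 100% = tetraoctylammonium bromide; nearly all actives have a fitted effect of over 70% in size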
Summary of the method: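 LYMP1-003 human lymphoblastoid cells (2500/well) exposed to compound 16 h at 37 C in complete medium; dead-cell protease read with bis-AAF-R110 fluorescence (Ex/Em 485/520) after 60 min at room temperature. Normalized to DMSO and 15 uM tetraoctylammonium bromide; AC50 from Hill fit.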

[14] = Cell Viability - LYMP1-003 - Assay at 24 hr (AID 963); conditions: LYMP1-003 lymphoblastoid cell viability; series mostly up to 92.2 µM;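 further: plate controls were DMSO only for no effect and tetraoctylammonium bromide positive control for full effect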
Summary of the method: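 Human lymphoblastoid LYMP1-003 cells (2500/well) were rested 5 hr at 37 C, then exposed to compounds in complete medium for 24 hr at 37 C. Cellular ATP was quantified by CellTiter-Glo luminescence, and AC50 values came from Hill fits of concentration-response data.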

[15] = Cell Viability - LYMP2-015 (AID 971); conditions: LYMP2-015 lymphoblastoid cell viability; series mostly up to 92.2 µM;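 further: 0% = DMSO only and full effect = 92 µM tetraoctylammonium bromide; nearly all actives have a fitted effect of over 55% in size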
Summary of the method: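 Human lymphoblastoid cells (2500/well) in complete medium were preincubated 5 hr at 37 C, then compound-treated 24 hr at 37 C. Intracellular ATP was read by CellTiter-Glo luminescence after 30 min at room temperature; AC50 came from Hill-equation concentration-response fits.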

[16] = Cell Viability - LYMP2-025 (AID 976); conditions: LYMP2-025 lymphoblastoid cell viability; series mostly up to 92.2 µM;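 further: plate controls were DMSO only for no effect and tetraoctylammonium bromide control for full effect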
Summary of the method: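 Human lymphoblastoid LYMP2-025 cells (2500/well) were pre-incubated 5 hr at 37 C, then treated with compounds for 24 hr at 37 C in complete medium. Viability was read as intracellular ATP by CellTiter-Glo luminescence; AC50 from Hill fits.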

[17] = qHTS Assay for Identification of Small Molecule Inducers of Hypoxia Response (AID 2120; active means well fitted curve in the direction sought with a large enough effect in the signal ratio, with a control signal flat, not every such curve was filed as active; the % refers to the signal ratio; further: 0% is about no effect); conditions: hypoxia response reporter cells, beta-lactamase ratio readout; series mostly up to 104 µM
Summary of the method: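 HRE-beta-lactamase reporter in CellSensor HRE-bla ME-180 cells, 2500 cells/well in Opti-MEM with 0.5% dialyzed FBS; compounds tested as titration series, 17 h at 37 degrees C. CCF4 substrate 2.5 h at room temperature; AC50 from 460/530 nm ratio.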

[18] = qHTS assay for small molecule agonists of the antioxidant response element (ARE) signaling pathway measured by Nrf2-dependant transcriptional activity - cell viability counter screen (AID 720653; active means well fitted curve in the direction sought with a large enough effect in the repeat runs; an effect the other way counts as inactive or inconclusive; further: on the % scale 0 is the no-effect control and ±100 the full control effect); conditions: ARE-bla HepG2 viability, CellTiter-Glo ATP luminescence, 16 h; stronger effect = lower value
Summary of the method: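 ARE-bla HepG2 cells treated with compounds for 16 h at 37C; this counter screen measures viability as intracellular ATP by CellTiter-Glo luminescence after 30 min at room temperature.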

[19] = qHTS assay for cell viability of HEK293 cells (AID 743288); conditions: ATP luminescence (CellTiter-Glo), 18 h; max response: stronger effect = lower value; further: on the % scale 0 is the no-effect control and ±100 the full control effect; nearly all actives have a fitted effect of over 50% in size
Summary of the method: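 The Tox21 protocol used parental HEK293 cells treated for 18 h at 37 C with compounds delivered by pintool; ATP-coupled luminescence after 30 min at room temperature gave viability.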

[20] = qHTS assay for cell viability of the p53RE-bla HCT-116 cell line (AID 743292); conditions: p53RE-bla HCT-116 viability, ATP luminescence, 16 h; series mostly up to 95 µM; further: on the % scale 0 is the no-effect control and ±100 the full control effect; nearly all actives have a fitted effect of over 55% in size
Summary of the method: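 In this qHTS counter-screen, metabolically competent p53RE-bla HCT-116 cells were counted via their ATP content. Compounds were applied for 16 h at 37 C and luciferase-coupled luminescence was measured.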

CC(C)(C)OO
inactive: Potency [1] > 92 µM | Potency [2] > 92 µM | outcome [3] | Potency [4] | Potency [5] | activity change, negative = cytotoxicity [6] -2.92% and -10.1% | outcome [7] | outcome [8] | outcome [9] | outcome [10] | outcome [11] | Potency [12] | Potency [13] | Potency [14] | Potency [15] | Potency [16] | outcome [17] | max response [18] 15% and -27.6% | max response [19] -29% and 2.51% | Potency [20]

Cc1ccc(O)c(C)c1
inactive: Potency [1] > 92 µM | Potency [2] > 92 µM | outcome [3] | Potency [4] | Potency [5] | activity change, negative = cytotoxicity [6] -11.8% [at 91.7 µM] | outcome [7] | outcome [8] | outcome [9] | outcome [10] | outcome [11] | Potency [12] | Potency [13] | Potency [14] | Potency [15] | Potency [16] | outcome [17] | max response [18] -4.5% and -1.52% | max response [19] -1.16% and -6.96% and -11.5% | Potency [20]

CCOc1ccc(N)cc1
inactive: Potency [1] > 92 µM | Potency [2] > 92 µM | outcome [3] | Potency [4] | Potency [5] | activity change, negative = cytotoxicity [6] -1.23% | outcome [7] | outcome [8] | outcome [9] | outcome [10] | outcome [11] | Potency [12] | Potency [13] | Potency [14] | Potency [15] | Potency [16] | outcome [17] | max response [18] 1.12% | max response [19] 7.24% | Potency [20]

c1ccc(OP(Oc2ccccc2)Oc2ccccc2)cc1
inactive: Potency [1] > 92 µM | Potency [2] > 92 µM | outcome [3] | Potency [4] | Potency [5] | activity change, negative = cytotoxicity [6] 1.28% | outcome [7] | outcome [8] | outcome [9] | outcome [10] | outcome [11] | Potency [12] | Potency [13] | Potency [14] | Potency [15] | Potency [16] | outcome [17] | max response [18] 3.55% and -14.3% | max response [19] -13.6% and -7.52% | Potency [20]

S=C=Nc1cccc2ccccc12
inactive: Potency [1] > 92 µM | Potency [2] > 92 µM | outcome [3] | Potency [4] | Potency [5] | activity change, negative = cytotoxicity [6] 4.87% | outcome [7] | outcome [8] | outcome [9] | outcome [10] | outcome [11] | Potency [12] | Potency [13] | Potency [14] | Potency [15] | Potency [16] | outcome [17] | max response [18] -2.47% | max response [19] 0.149% | Potency [20]
